Results as given in PubChem BioAssay AID686978 (National Center for Advancing Translational Sciences (NCATS), 2013).
About 64,000 (15%) of roughly 420,000 compounds were called active. Not shown: some 27% with an inconclusive outcome. The call rests on the fitted dose curve; in most records, active means well fitted inhibition curve with a large enough effect; inconclusive means small, poorly fitted or top-dose-only effect; inactive means flat fitted curve, though single readings scatter. The list is a sample of the results. A call without a number means that no potency is given here.

Experiment: qHTS for Inhibitors of human tyrosyl-DNA phosphodiesterase 1 (TDP1): qHTS in cells in absence of CPT; further: nearly all actives have a fitted effect of over 55% in size
Conditions: DT40 Tdp1-/- hTDP1 cells, no CPT, ATP luminescence, 48 h; activity change, negative = growth inhibition: at 46.2 µM (top of the series)
Outline: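 Cells were dispensed at 400 per well, compounds added by pin tool, plates incubated ≥48 hr at 37 °C, then CellTiter-Glo added for 30 min at room temperature before luminescence reading. Line: DT40 Tdp1-/- complemented with hTDP1; camptothecin omitted.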
Potency means the concentration at half of the fitted maximal effect.

Row | SMILES | Potency
1 | COCC1CCN(C(=O)C2CCC(=O)N(Cc3cccc(C(F)(F)F)c3)C2)CC1 (stereo not given) | inactive
2 | CC(CC(=O)N1CCN(c2ccccc2)CC1)c1ccccc1 (stereo not given) | inactive
3 | S=c1[nH]nc(-c2ccco2)n1/N=C/c1ccc(Br)s1 | inactive
4 | COc1ccc(-c2csc(Nc3cccc(C)n3)n2)cc1OC | 25.9 µM (active)
5 | Cc1ccc(S(=O)(=O)N2CCC(Oc3ccc(-n4cnnn4)cc3)CC2)cc1 | inactive
6 | CCCCCCCN=C(C)c1ccccc1O | inactive
7 | Cn1nc(C(F)(F)F)cc1-c1ccc(/C=C(\C#N)C(=O)c2cccc(C(F)(F)F)c2)s1 | inactive
8 | CC(=O)c1ccc(N2CCN(c3nc4c(S(=O)(=O)c5ccccc5)nnn4c4ccc(Cl)cc34)CC2)cc1 | inactive
9 | O=C(C[C@H]1CC[C@@H](NC(=O)c2ccncc2)[C@@H](CO)O1)NCC1CC1 | inactive
10 | COc1ccc(/C=C/c2c(-c3cccc(C)c3)oc3ccc(-c4ccc5c(c4)OCO5)cc23)cc1 | inactive
11 | Cc1cc(O)c(NC(=O)c2ccc(C)c([N+](=O)[O-])c2)cc1C | inactive
12 | Nc1nnc(C2CCCC2)s1 | inactive
13 | O=C1CCCC2=C1C(c1cccs1)CC(=O)N2c1ccc(F)cc1 (stereo not given) | inactive
14 | CS(=O)(=O)N1CCC2(CC1)CN(c1ccncc1)C2 | inactive
15 | COc1ccc(NC(=O)CCCNC(=O)Cn2cnc3sc4c(c3c2=O)CCCC4)cc1OC | inactive
16 | CC(=O)c1ccc(Nc2nc(C(N)c3ccccc3Cl)cs2)cc1 (stereo not given) | 11.6 µM (active)
17 | COc1ccc(S(=O)(=O)Nc2ccccc2C(=O)N2CCCC2)cc1C | inactive
18 | Cc1csc2ncc(C(=O)N(Cc3ccccc3)c3ccccn3)c(=O)n12 | inactive
19 | CN1C(=O)/C(=C\c2ccc(-c3ccccc3)o2)SC1=S | inactive
20 | COc1ccc(C2C3=C(CCCC3=O)N(CC(=O)O)C3=C2C(=O)CCC3)cc1 | inactive
21 | CC(C)(C)C(=O)CCN1C(=O)C2(OCCO2)c2ccccc21 | inactive
22 | CCN(CC)S(=O)(=O)c1ccc(NC(=O)CN(c2cccc(F)c2)S(C)(=O)=O)cc1 | inactive
23 | Cc1cc(C)c2cc(C#N)c(N3CCNCC3)nc2c1 | 18.4 µM (active)
24 | Nc1ccc(C(=O)NCc2ccccc2)cc1 | inactive
25 | CCOc1ccc(S(=O)(=O)NCc2ccc3c(c2)OCO3)cc1C | inactive
26 | O=C(C1CCCN(S(=O)(=O)c2cccc3nonc23)C1)N1CCN(c2ccccc2F)CC1 (stereo not given) | 18.4 µM (active)
27 | Cc1ccc2nc(N(CCN(C)C)C(=O)C3=COCCO3)sc2c1 | inactive

Row | SMILES | Potency
28 | Cc1nc(SCC(=O)Nc2cc(C)on2)c2c(C)c(C)sc2n1 | inactive
29 | COc1cc(SC)ccc1C(=O)Nc1nc(C)cs1 | 11.6 µM (active)
30 | NC(=S)N/N=C/c1coc2cc(Cl)ccc2c1=O | inactive
31 | C(#CCN1CCOCC1)CCCN1CCOCC1 | inactive
32 | Cc1ccc(C)n1-c1ccncc1 | inactive
33 | O=C(c1ccc2c(c1)C(=O)N(Cc1ccncc1)C2=O)N1CCN(S(=O)(=O)c2ccc(OC(F)(F)F)cc2)CC1 | inactive
34 | COc1ccc(-c2cc(-c3nc(-c4cc(OC)c(OC)c(OC)c4)no3)[nH]n2)c(OC)c1 | 13 µM (active)
35 | CCOc1ccc(C(=O)Nc2ccc3nc4c(c(Nc5ccccc5OC)c3c2)CCCC4)cc1 | 4.61 µM (active)
36 | CCOC(=O)c1ccc(NC(=O)Cn2c(=O)cc(C)c3c(C)nn(-c4cccc(F)c4)c32)cc1 | 18.4 µM (active)
37 | Cc1c(C)c2c(OCC(=O)N[C@@H](C(=O)O)c3ccccc3)cc3c(c2oc1=O)CCC(C)(C)O3 | inactive
38 | c1csc(-c2nc(-c3ccncc3)no2)c1 | inactive
39 | COC(=O)c1ccc(NC(=S)NN2CCOCC2)cc1 | inactive
40 | Cc1cccc(N2CCN(C(=O)c3ccc4c(c3)CCN4S(=O)(=O)c3ccccc3)CC2)c1C | 6.51 µM (active)
41 | Cc1nc(CNS(=O)(=O)c2cccnc2)cs1 | inactive
42 | CCn1cc(CN2CCCC(CNS(=O)(=O)Cc3ccccc3)C2)cn1 (stereo not given) | inactive
43 | O/N=C(\c1ccc2c(c1)OCCO2)C1CCCCC1 | inactive
44 | C=CC1=C(C(=O)O)N2C(=O)[C@@H](NC(=O)/C(=N\OCC(=O)O)c3csc(N)n3)[C@H]2SC1 | inactive
45 | CSc1ncccc1C(=O)N1CCCC(CCC(=O)NCc2ccccc2F)C1 (stereo not given) | inactive
46 | CC1CCN(CCCn2c(SCC(=O)NC3CCCC3)nc3ccccc3c2=O)CC1 | inactive
47 | COc1cc(OC)c(OC)cc1/C=N/Nc1ncnc2c1[nH]c1ccc(C)cc12 | inactive
48 | Cc1ccc2c(c1)C(O)(CC(=O)c1cccnc1)C(=O)N2 (stereo not given) | inactive
49 | O=[N+]([O-])c1ccc2nc(-c3ccccn3)[nH]c2c1 | 1.16 µM (active)
50 | CC(CC(=O)Nc1ccccc1)n1ccnc1 (stereo not given) | inactive
51 | O=C(OCC(=O)N1CCN(C(=O)c2ccco2)CC1)c1cccc(O)c1 | inactive
52 | CC(C)OC(=O)Cn1nc(C(F)(F)F)c2c1CCCC2 | inactive
53 | CCOC(=O)C1CCCN(C(=O)Cn2ncc3c(C)n(Cc4ccc(F)cc4)c(C)c3c2=O)C1 (stereo not given) | 16.4 µM (active)
54 | CN1CCN(Cc2c(O)ccc3c2oc(=O)c2ccccc23)CC1 | 11.6 µM (active)

Row | SMILES | Potency
55 | Cc1ccc(C)c(N2CCN(Cc3nnc(-c4ccccc4)o3)CC2)c1 | inactive
56 | CCS(=O)(=O)Nc1cc(C(=O)OC)ccc1C(=O)OC | inactive
57 | CC(C)C(=O)NCc1cc(-c2ccc(Cl)cc2)no1 | inactive
58 | O=C1c2ccccc2S(=O)(=O)c2cc(N3CCN(c4ccccn4)CC3)ccc21 | inactive
59 | COc1cc(OC)c(/C=C/c2ccnc3ccccc23)c(OC)c1 | 8.91 µM (active)
60 | O=c1[nH]c2ccccc2n1C1CCN(CCOc2ccccc2)CC1 | 4.11 µM (active)
61 | c1ccc(-c2ccc(OCCN3CCOCC3)cc2)cc1 | inactive
62 | O=C(Nc1ccncc1)c1cc2ccccc2o1 | 8.2 µM (active)
63 | O=C(NC(Nc1nc2ccc([N+](=O)[O-])cc2s1)(C(F)(F)F)C(F)(F)F)c1ccccc1 | 0.461 µM (active)
64 | CCc1cc2c(N3CCN(c4nnc(CC)s4)CC3)ncnc2s1 | 8.2 µM (active)
65 | CS(=O)(=O)Nc1cccc(C2=NN(S(=O)(=O)c3ccccc3)C(c3cccs3)C2)c1 (stereo not given) | inactive
66 | Cc1ccc(C(=O)NCCSc2c(C)[nH]c3ccccc23)cc1C | 25.9 µM (active)
67 | O=C(Nc1ccc(S(=O)(=O)N2CCCC2)cc1Cl)C1=COCCO1 | inactive
68 | COc1ccc(Cn2ccn(CC(=O)Nc3cc(C)ccc3C)c(=O)c2=O)cc1 | inactive
69 | Cc1ccc(C(=O)NC2CCN(C(=O)N3CCOCC3)CC2)cc1 | inactive
70 | Cc1cccc(NC(=O)C2CC(=O)OC23CCCC3)c1 (stereo not given) | inactive
71 | CCCCCCCNc1nc(Cl)nc(NCCO)n1 | inactive
72 | CCN(CC(=O)NCc1cccs1)C(=O)c1ccc(OC)c(S(=O)(=O)N2CCOCC2)c1 | inactive
73 | CCOc1ccc(C2C(C(=O)Nc3ccc(Cl)cc3)=C(C)Nc3nc(C(F)(F)F)nn32)cc1 (stereo not given) | 14.6 µM (active)
74 | CCCn1nc2cc(C(=O)NCc3ccccc3)ccc2c1OCC | inactive
75 | O=C(NCc1ccccc1)c1ccc(CNc2c(N3CCCC3)c(=O)c2=O)cc1 | inactive
76 | CCCOc1cccc(C(=O)Nc2cccc(NC(=O)c3ccc(C(C)(C)C)cc3)c2)c1 | 29.1 µM (active)
77 | CCn1c(-c2ccoc2C)n[nH]c1=S | inactive
78 | C/C(=C/c1ccccc1)C(=O)N1CCN(c2ccccc2)CC1 | inactive
79 | Clc1ccc(N/N=C/c2cccs2)nn1 | inactive
80 | O=C(COc1ccc(-n2cnnn2)cc1)Nc1ccccc1Cl | inactive
81 | [O-][n+]1ccc(OCc2ccccc2)cc1 | inactive

Row | SMILES | Potency
82 | Cc1ccccc1C(=O)NC(=S)Nc1ccc(N2CCN(C(=O)c3ccccc3)CC2)cc1 | 10.3 µM (active)
83 | C/C(=N\NC(=O)c1cccc([N+](=O)[O-])c1)c1cccnc1 | inactive
84 | COc1ccc(NC(=O)CC(NC(C)c2ccccc2)C(=O)O)cc1 (stereo not given) | inactive
85 | O=C(O)/C=C/c1cn(Cc2ccccc2)nc1-c1cccs1 | inactive
86 | CCCCCCNC(=O)CSc1nccn1Cc1ccccc1 | inactive
87 | CC1(C(=O)NS(=O)(=O)c2ccc(C#N)cc2)CCN1C(=O)c1ccc(C2CCCCC2)cc1 (stereo not given) | inactive
88 | CC(=O)C1C(c2ccc(Cl)cc2)c2c(n[nH]c2C)CC1(C)O (stereo not given) | inactive
89 | Cc1cccnc1C(NC(=O)C1CCN(Cc2ccc(Cl)c(Cl)c2)CC1)c1ccc(Cl)cc1 (stereo not given) | 4.61 µM (active)
90 | COc1ccccc1CC(=O)NCCc1c[nH]c2ccccc12 | inactive
91 | Nn1c(SCC(=O)NC(=O)NC2CCCC2)nnc1-c1ccccc1F | inactive
92 | O=C(N/N=C/c1ccccn1)c1ccc(S(=O)(=O)N2CCCCCC2)cc1 | inactive
93 | C=C(C)CNC(=O)c1ccc(OC2CCN(C(=O)COC)CC2)cc1 | inactive
94 | CCn1c(=O)cc(OCC(=O)NCCCN2CCN(c3cccc(Cl)c3)CC2)c2ccccc21 | 20.6 µM (active)
95 | Cc1ccc(S(=O)(=O)N2[C@@H](c3ccccc3F)C(C(=O)O)=CC[C@H]2c2ccc(Cl)cc2)cc1 | inactive
96 | Cc1cc(OCc2ccc(C(=O)Nc3ccc(C(=O)O)cc3)o2)ccc1Cl | inactive
97 | CC(=O)c1cnc(-c2ccccc2)s1 | inactive
98 | CC/S(CC1CC1(Cl)Cl)=N\S(=O)(=O)c1ccc(C)cc1 (stereo not given) | inactive
99 | Cc1nn(Cc2ccccc2)c2c1C(c1ccccc1)C(C#N)=C(N)O2 (stereo not given) | 25.9 µM (active)
100 | Cc1ccccc1SCC(=O)OCC(=O)N1CC(=O)Nc2ccccc21 | inactive
101 | Cc1ccc(Cl)cc1NC(=O)CN1CCN(S(=O)(=O)N2CCOCC2)CC1 | inactive
102 | CSc1nc(Nc2ccc(F)cc2)cc(-c2ccccc2)n1 | 23.1 µM (active)
103 | Cc1ccc(N2C(=O)C3C4C=CC(CC4)C3C2=O)cc1Br (stereo not given) | inactive
104 | CCCCCCNC(=O)O[C@H]1CN(C(=O)OC(C)C)N(C(=O)OC(C)C)[C@@H]2CN(S(=O)(=O)c3ccc(C)cc3)C[C@]12O | 16.4 µM (active)
105 | CCn1c(SCC(=O)Nc2sc(C)c(C)c2C#N)nnc1C1CC1 | inactive
